Reference: PubChem BioAssay AID781 (Emory University Molecular Libraries Screening Center, 2007)
Screen size: about 220,000 compounds; about 1,600 (0.73%) were called active. This excerpt belongs to a sample that is enriched for actives. A number with no mark means an inactive call.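 The calls were made as follows: active = inhibition above about 70% (limit read from the data); inactive = the rest.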

Target: 14-3-3 protein zeta/delta (Bos taurus) (UniProt P63103)
Assay: disruptors of 14-3-3 zeta phospho-Bad complex – biochemical, TR-FRET, bovine 14-3-3 zeta, primary screen (AID 781);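 also: 0% = full 14-3-3 plus peptide FRET controls and 100% = background without 14-3-3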
Details: TR-FRET 14-3-3zeta/Dy647-pBad peptide displacement, 1 h; at 21.7 µM; hits give high values

Sequence of 14-3-3 protein zeta/delta (Bos taurus) (P63103 whole entry, looked up): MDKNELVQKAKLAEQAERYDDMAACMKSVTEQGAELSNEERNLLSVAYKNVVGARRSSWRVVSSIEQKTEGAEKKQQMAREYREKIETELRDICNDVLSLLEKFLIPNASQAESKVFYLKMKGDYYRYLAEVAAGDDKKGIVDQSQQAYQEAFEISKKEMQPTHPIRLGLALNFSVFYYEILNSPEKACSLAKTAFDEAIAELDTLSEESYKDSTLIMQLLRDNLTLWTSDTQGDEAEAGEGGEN

| Compound | inhibition |
| --- | --- |
| CCCCCC(=O)Nc1ccc(C(=O)N/N=C/c2ccc([N+](=O)[O-])cc2)cc1 | -13.5% |
| N#Cc1ccc(C(c2nnnn2CCc2ccccc2)N2CCCCCC2)cc1 (centres undefined) | 4.83% |
| Cc1[nH]nc(SCC(=O)NCC(C)C)c1[N+](=O)[O-] | 94% (active) |
| CN(c1ccccc1)S(=O)(=O)c1cc(C(=O)Nc2nc3ccccc3[nH]2)ccc1Cl | 1.7% |
| CCCCn1c(=S)[nH]c2ccccc2c1=O | 10.7% |
| COc1ccc(N2CCN(Cc3nnc(-c4ccccc4)o3)CC2)cc1 | -10.5% |
| O=Cc1ccc(OCc2cn3ccccc3n2)cc1 | -3.57% |
| O=C(Nc1ccccc1)N1CCN(C(=O)Nc2ccccc2)CC1 | -1.69% |
| COc1ccc(C(=O)Nc2cccnc2)cc1C(=O)Nc1cccnc1 | 2.89% |
| COc1cc(/C=N/N=C(\N)c2nonc2N)cc(OC)c1OC | -22.2% |
| Cc1ccc(Nc2ccc(C(N)=O)cc2[N+](=O)[O-])cc1 | 0.31% |
| O=[N+]([O-])c1cccc(/C([O-])=C(/C(=S)Nc2ccccc2F)[n+]2ccccc2)c1 | -7.84% |
| Cc1nc(SCC(=O)Nc2cc(C)on2)c2c3c(sc2n1)CCCC3 | -9.48% |
| O=C(COc1ccccc1)NCCc1nc2ccccc2[nH]1 | -2.28% |
| S=c1[nH]nc(-c2ccccc2)n1/N=C/c1c[nH]c2ccccc12 | -8.9% |
| COc1cc(OC)c(OC)cc1/C=N/Nc1ncnc2c1[nH]c1ccc(C)cc12 | 94.3% (active) |
| CC1CCC2(CC1)NC(=O)N(Cc1nnc(-c3cccs3)o1)C2=O (centres undefined) | 21.6% |
| Cc1ccc2nc(SCc3cn4c(C)cc(C)nc4n3)[nH]c2c1 | -0.6% |
| Nc1nc(-c2sc3nc4c(cc3c2N)CCCC4)nc(N2CCOCC2)n1 | -13.9% |
| CC(C)OCCCNc1ncnc2c1[nH]c1ccc(F)cc12 | -11% |
| O=C(NNC(=S)NC1CC2CCC1C2)c1ccc(Cl)cc1 (centres undefined) | -16.9% |
| COc1ccccc1CNC(=O)C1CCN(c2nc3ccccc3o2)CC1 | -3.16% |
| COc1ccc(-n2c(SCC(=O)Nc3sc4c(c3C#N)CCCC4)nnc2-c2ccc(O)cc2)cc1 | 87.9% (active) |
| O=C(N/N=C/c1ccccn1)c1cccnc1 | -10.3% |

| Compound | inhibition |
| --- | --- |
| O=C1COc2ccc(C(=O)COC(=O)C3CC(O)CN3S(=O)(=O)c3ccc(Cl)cc3)cc2N1 (centres undefined) | 0.1% |
| CSc1n[nH]c(=S)n1N | -10% |
| N#Cc1ccc(C(=O)Nc2nc(-c3cccs3)c(C(=O)C(F)(F)F)s2)cc1 | 3.51% |
| Nc1nc(SCC(=O)N2CCN(S(=O)(=O)c3ccc(Cl)cc3)CC2)n[nH]1 | -16.8% |
| COc1ccc(CC(=O)NCC(=O)N/N=C/c2cc(Br)ccc2OC)cc1 | -0.33% |
| Nc1ccc2nc3c(=O)[nH]c(=S)[nH]c3nc2c1 | 83.5% (active) |
| CNc1ccc(NC(C)=O)cc1[N+](=O)[O-] | 5.82% |
| COc1cc(C(=O)N(Cc2ccc(N(C)C)cc2)C2CCS(=O)(=O)C2)cc(OC)c1OC (centres undefined) | 94.9% (active) |
| Cc1ccc2nc(NCCCNC(=O)c3cnccn3)c(C#N)cc2c1 | 70.8% (active) |
| C[C@@H]1C[C@@H]2O[C@H]2/C=C\C=C\C(=O)Cc2c(Cl)c(O)cc(O)c2C(=O)O1 | -2.99% |
| COC(=O)Cc1nc2ccccc2[nH]1 | 78.5% (active) |
| COc1ccc(-n2nc(C(=O)Nc3cc(OC)c(OC)c(OC)c3)c3ccccc3c2=O)c(OC)c1 | 2.29% |
| COC(=O)CNC(=O)c1ccc2c(c1)S(=O)(=O)c1ccccc1C2=O | 2.96% |
| COCc1c(N)c(C)nc(Cl)c1C#N | -17% |
| COCc1cc(C)nc2sc3c(=O)n(-c4cccc5ccccc45)nnc3c12 | 5.95% |
| CC(C)C(=O)NCc1cc(-c2ccc(Cl)cc2)no1 | 9.14% |
| CN1CCN(C(CNS(=O)(=O)c2cccs2)c2cccnc2)CC1 (centres undefined) | -2.11% |
| CCOC(=O)N1CCN(CC(=O)n2c(C)c(C)c3ccccc32)CC1 | 71.6% (active) |
| Cc1cc2nc3c(=O)n(Cc4ccccc4)c(=O)[nH]c3nc2cc1N | -0.29% |
| O=C(Nc1ccc([N+](=O)[O-])cc1)C1(c2ccccc2)CCOCC1 | -1.28% |
| Cc1cccc(NC(=S)NCCc2ccc(F)cc2)c1C | 1.39% |
| Oc1c(Cl)cc(Cl)c(Cl)c1Cc1c(O)c(Cl)cc(Cl)c1Cl | 82.8% (active) |
| Cc1nn(CC2CC2)c(=O)n1N(C)c1ncc(C(F)(F)F)cc1Cl | -11.7% |
| Cc1ccc2[nH]c3c(=O)n(Cc4ccccn4)cnc3c2c1 | -4.28% |

| Compound | inhibition |
| --- | --- |
| N/C(=N\OC(=O)COc1ccc([N+](=O)[O-])cc1)c1ccc(Br)cc1 | 2.68% |
| O=c1c(-c2ccccc2)coc2c(CN3CCOCC3)c(O)ccc12 | 81.7% (active) |
| OCCN(Cc1ccccc1)Cc1ccc(Cl)cc1 | 42.7% |
| COc1ccc(/C=C(\NC(=O)c2ccc(OCC(C)C)cc2)C(=O)OCc2ccco2)cc1 | 2.32% |
| Cc1nc2ccccc2nc1N/N=C/c1ccc(O)cc1O | -9.43% |
| Cc1ccc(OCC(=O)Nc2ccccc2Sc2ccc(Cl)cc2)c([N+](=O)[O-])n1 | 71.7% [fluorescence artefact?] (active) |
| COCCCNCC(=O)Nc1sc(C)c(C)c1C(=O)OC | 78.7% (active) |
| C/C(N)=C(/C#N)C(=O)COC(=O)c1cc(-c2ccccc2)nc2ccc(Br)cc12 | -9.11% |
| O=C1c2ccccc2NC(c2ccccn2)N1NS(=O)(=O)c1ccccc1 (centres undefined) | 5.35% |
| Cc1ccccc1NC(=O)CNc1ccccc1N1CCCCC1 | -11.4% |
| CC(=O)Nc1ccc(S(=O)(=O)NC2(C(F)(F)F)C(=O)NC(C)=C2C#N)cc1 (centres undefined) | -3.08% |
| COCCCNC(=S)NCCNc1nc2cc(C)c(C)cc2cc1C#N | -7.08% |
| Cc1nn(CC#N)c(=O)n1N(C)c1ncc(C(F)(F)F)cc1Cl | -20.5% |
| CCN(c1ccccc1)S(=O)(=O)c1ccc2[nH]c(=O)[nH]c2c1 | -1.8% |
| CCOc1ccc(N=C2SC(C(=O)O)CC(=O)N2C)cc1 (centres undefined) | 13.2% |
| COc1ccccc1CNC(=O)C1CCN(S(C)(=O)=O)CC1 | 74% (active) |
| CNC(=S)NNC(=O)c1ccc(N(C)C)cc1 | -0.72% |
| CCC1CO/C(=C(\C(=C(Cl)Cl)N2CCOCC2)[N+](=O)[O-])N1 (centres undefined) | 93.7% (active) |
| Cc1ccc(C)c(SCc2nc3sc(C(=O)O)c(C)c3c(=O)[nH]2)c1 | 0.11% |
| COc1ccc(CNC(=O)C2CCN(S(C)(=O)=O)CC2)cc1 | -4.78% |
| COc1ccc(N2CCN(Cc3ccc(Br)s3)CC2)cc1 | 79.9% (active) |
| Cn1nnnc1SCc1cc(=O)[nH]c2ccccc12 | 8.32% |
| CCOC(=O)c1cc2c(=O)n3ccccc3nc2n(CC(C)C)c1=NC(=O)c1c(-c2c(F)cccc2Cl)noc1C | -8.06% |
| CN(C)CCCNC(=S)NCc1ccc(Cl)cc1 | -10.2% |

| Compound | inhibition |
| --- | --- |
| Cc1ccc(NC(=O)c2nc[nH]c2C(=O)N[C@@H](CCCCNC(=O)OC(C)(C)C)C(=O)OC(C)(C)C)cc1 | -8.93% |
| CCCc1nc(-c2cc3cc(C)ccc3[nH]c2=O)no1 | -0.29% |
| CC(C)CNC(=O)COC(=O)/C=C/c1ccccc1[N+](=O)[O-] | -3.85% |
| Brc1cccc(-c2nnc3n2CCC3)c1 | -2.99% |
| N/C(=N\OC(=O)Cc1ccc([N+](=O)[O-])cc1)c1ccccn1 | -17.6% |
| O=[N+]([O-])c1cc(Cl)cc(/C=N/NC(=S)Nc2cc(S(=O)(=O)N3CCOCC3)ccc2Cl)c1O | 50.2% |
| CCC(=O)Nc1ccc(S(=O)(=O)NCC2CCCO2)cc1 (centres undefined) | -9.79% |
| Cc1onc(-c2ccccc2)c1C(=O)N=C(N)c1ccc(Cl)cc1 | -6.58% |
| Cc1ccc(N2C(=O)CC(N3CCSCC3)C2=O)c(C)c1 (centres undefined) | 0.9% |
| O=C(CN1C(=O)NC2(CCCCCC2)C1=O)NC1CC1 | 8.5% |
| Cc1cc([N+](=O)[O-])nn1CCCC(=O)Nc1cccnc1Cl | -8.44% |
| CCOC(=O)C1CCCCN1Cc1ccc(OC)c(OC)c1OC (centres undefined) | 79.9% (active) |
| CCOCN(C(=O)Cn1c(C(C)O)nc2ccccc21)c1c(C)cccc1CC (centres undefined) | -12.3% |
| COc1ccc(C(=O)O/N=C(\N)Cc2ccc(Cl)cc2Cl)cc1OC | -16.2% |
| O=C(N/N=C/c1ccc(OCc2ccccc2)cc1)c1ccc(O)cc1 | -9.63% |
| COc1ccccc1CNCc1cccs1 | 0.7% |
| Cc1csc(NC(=O)CN2CCCCCC2)n1 | 79.5% (active) |
| Cc1cc(OCCCCOc2ccc(C#N)cc2)ccc1[N+](=O)[O-] | -4.45% |
| CN(C)N=Nc1ccc2nc[nH]c2c1 | -55.4% |
| O=C(COc1ccc(/C=N/NC(=O)c2ccc(O)cc2)cc1)Nc1ccc([N+](=O)[O-])cc1 | 74.2% [fluorescence artefact?] (active) |
| C=CCn1c(N)c(S(=O)(=O)c2cccs2)c2nc3ccccc3nc21 | -4.17% |
| CN(C)CCNC(=O)Cc1ccc([N+](=O)[O-])cc1 | -6.79% |
